# Measured values from article PMC11006913.
# Where a chain is given by its changes, count along the chain named.
# What was measured:
# Test in all cases: PBM; 200 nM protein, PBS
# Conditions in all cases: dsDNA, one strand shown
# HOXC10 [1] = molecular target: HOXC10 (Homo sapiens, UniProt Q9NYD6 254-340)
# HOXC10 [2] = molecular target: HOXC10 (Homo sapiens, UniProt Q9NYD6 254-340, K271E)
# HOXB6 = HOXB6 (Homo sapiens, UniProt P17509 132-218)
# NKX2-6 [3] = molecular target: T1, NKX2-6 (Homo sapiens, UniProt A6NCS4 118-204, R150C)
# T1 sequence: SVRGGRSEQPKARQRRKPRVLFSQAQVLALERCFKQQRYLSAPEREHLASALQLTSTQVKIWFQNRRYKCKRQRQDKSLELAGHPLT
# ALX3 [4] = molecular target: ALX3 (Homo sapiens, UniProt O95076 139-225)
# Chain of ALX3 (Homo sapiens, UniProt O95076 139-225) (O95076 139-225): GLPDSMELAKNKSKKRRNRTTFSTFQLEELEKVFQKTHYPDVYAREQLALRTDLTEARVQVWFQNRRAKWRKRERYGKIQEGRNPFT
# ALX3 [5] = molecular target: ALX3 (Homo sapiens, UniProt O95076 139-225, L168Q)
# Chain of ALX3 (Homo sapiens, UniProt O95076 139-225, L168Q) (O95076 139-225 L168Q): as the sequence (O95076 139-225) above, with L30Q counted along it
# ALX3 [6] = molecular target: ALX3 (Homo sapiens, UniProt O95076 139-225, L168V)
# Chain of ALX3 (Homo sapiens, UniProt O95076 139-225, L168V) (O95076 139-225 L168V): as the sequence (O95076 139-225) above, with L30V counted along it
# NKX3-2 [7] = molecular target: NKX3-2 (Homo sapiens, UniProt P78367 192-278, P234S)
# Chain of NKX3-2 (Homo sapiens, UniProt P78367 192-278, P234S) (P78367 192-278 P234S): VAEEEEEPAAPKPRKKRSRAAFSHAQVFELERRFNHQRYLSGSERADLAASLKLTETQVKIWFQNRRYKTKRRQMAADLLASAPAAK
# NKX3-2 [8] = molecular target: NKX3-2 (Homo sapiens, UniProt P78367 192-278)
# Chain of NKX3-2 (Homo sapiens, UniProt P78367 192-278) (P78367 192-278): as the sequence (P78367 192-278 P234S) above, with S43P counted along it
# PROP1 [9] = molecular target: PROP1 (Homo sapiens, UniProt O75360 56-141)
# Chain of PROP1 (Homo sapiens, UniProt O75360 56-141) (O75360 56-141): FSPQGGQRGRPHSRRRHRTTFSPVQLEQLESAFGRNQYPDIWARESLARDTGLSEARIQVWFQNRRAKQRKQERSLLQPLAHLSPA
# PROP1 [10] = molecular target: PROP1 (Homo sapiens, UniProt O75360 56-141, R99H)
# Chain of PROP1 (Homo sapiens, UniProt O75360 56-141, R99H) (O75360 56-141 R99H): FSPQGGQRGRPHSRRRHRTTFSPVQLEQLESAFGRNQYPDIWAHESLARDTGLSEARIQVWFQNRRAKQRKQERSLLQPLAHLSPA
# PROP1 [11] = molecular target: PROP1 (Homo sapiens, UniProt O75360 56-141, F88S)
# Chain of PROP1 (Homo sapiens, UniProt O75360 56-141, F88S) (O75360 56-141 F88S): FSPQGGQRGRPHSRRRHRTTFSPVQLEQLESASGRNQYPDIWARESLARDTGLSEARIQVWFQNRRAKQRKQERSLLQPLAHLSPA
# NKX2-6 [12] = molecular target: T2, NKX2-6 (Homo sapiens, UniProt A6NCS4 118-204)
# T2 sequence: T1 sequence with C33R
# NKX2-6 [13] = molecular target: T3, NKX2-6 (Homo sapiens, UniProt A6NCS4 118-204, F151L)
# T3 sequence: T1 sequence with C33R, F34L
# HOXA4 [14] = molecular target: HOXA4 (Homo sapiens, UniProt Q00056 201-287, W262R)
# Chain of HOXA4 (Homo sapiens, UniProt Q00056 201-287, W262R) (Q00056 201-287 W262R): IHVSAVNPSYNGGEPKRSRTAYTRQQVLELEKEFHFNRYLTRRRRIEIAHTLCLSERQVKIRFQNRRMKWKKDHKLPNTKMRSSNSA
# HOXA4 [15] = molecular target: HOXA4 (Homo sapiens, UniProt Q00056 201-287, R217L)
# Chain of HOXA4 (Homo sapiens, UniProt Q00056 201-287, R217L) (Q00056 201-287 R217L): as the sequence (Q00056 201-287 W262R) above, with R17L, R62W counted along it
# HOXA4 [16] = molecular target: HOXA4 (Homo sapiens, UniProt Q00056 201-287)
# Chain of HOXA4 (Homo sapiens, UniProt Q00056 201-287) (Q00056 201-287): as the sequence (Q00056 201-287 W262R) above, with R62W counted along it
# HOXA4 [17] = molecular target: HOXA4 (Homo sapiens, UniProt Q00056 201-287, W262F)
# Chain of HOXA4 (Homo sapiens, UniProt Q00056 201-287, W262F) (Q00056 201-287 W262F): as the sequence (Q00056 201-287 W262R) above, with R62F counted along it
# HOXA7 [18] = molecular target: HOXA7 (Homo sapiens, UniProt P31268 116-202)
# Chain of HOXA7 (Homo sapiens, UniProt P31268 116-202) (P31268 116-202): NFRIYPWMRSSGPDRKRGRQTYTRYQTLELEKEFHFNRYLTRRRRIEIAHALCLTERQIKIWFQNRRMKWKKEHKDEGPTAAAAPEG
# HOXA7 [19] = molecular target: HOXA7 (Homo sapiens, UniProt P31268 116-202, W177C)
# Chain of HOXA7 (Homo sapiens, UniProt P31268 116-202, W177C) (P31268 116-202 W177C): as the sequence (P31268 116-202) above, with W62C counted along it
# Chain of HOXB6 (P17509 132-218): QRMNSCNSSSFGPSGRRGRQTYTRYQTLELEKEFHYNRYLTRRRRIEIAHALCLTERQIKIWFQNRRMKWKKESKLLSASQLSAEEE
# Chain of HOXC10 (Homo sapiens, UniProt Q9NYD6 254-340, K271E) (Q9NYD6 254-340 K271E): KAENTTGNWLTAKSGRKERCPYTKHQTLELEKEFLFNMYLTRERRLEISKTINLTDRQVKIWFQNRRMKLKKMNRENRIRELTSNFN
# Chain of HOXC10 (Homo sapiens, UniProt Q9NYD6 254-340) (Q9NYD6 254-340): as the sequence (Q9NYD6 254-340 K271E) above, with E18K counted along it
sequence,measurement,setting,value
ATAAAATA,binding signal,HOXC10 [1],"12.3 upbm affinity estimate (log intensity, higher = more binding, comparable within an allelic series)"
same,binding signal,HOXC10 [2],"11.7 upbm affinity estimate (log intensity, higher = more binding, comparable within an allelic series)"
CGTGAAGC,binding signal,HOXC10 [1],"10 upbm affinity estimate (log intensity, higher = more binding, comparable within an allelic series)"
same,binding signal,HOXC10 [2],"10 upbm affinity estimate (log intensity, higher = more binding, comparable within an allelic series)"
same,binding signal,HOXB6,"8.9 upbm affinity estimate (log intensity, higher = more binding, comparable within an allelic series)"
GCGCGGCA,binding signal,NKX2-6 [3],"9.57 upbm affinity estimate (log intensity, higher = more binding, comparable within an allelic series)"
same,binding signal,ALX3 [4],"7.75 upbm affinity estimate (log intensity, higher = more binding, comparable within an allelic series)"
same,binding signal,ALX3 [5],"7.66 upbm affinity estimate (log intensity, higher = more binding, comparable within an allelic series)"
same,binding signal,ALX3 [6],"7.72 upbm affinity estimate (log intensity, higher = more binding, comparable within an allelic series)"
CTGCCGGC,binding signal,NKX3-2 [7],"10.4 upbm affinity estimate (log intensity, higher = more binding, comparable within an allelic series)"
same,binding signal,NKX3-2 [8],"10.3 upbm affinity estimate (log intensity, higher = more binding, comparable within an allelic series)"
AGCCCCGG,binding signal,NKX3-2 [7],"10.6 upbm affinity estimate (log intensity, higher = more binding, comparable within an allelic series)"
same,binding signal,NKX3-2 [8],"10.6 upbm affinity estimate (log intensity, higher = more binding, comparable within an allelic series)"
CCGCAGCC,binding signal,PROP1 [9],"6.67 upbm affinity estimate (log intensity, higher = more binding, comparable within an allelic series)"
same,binding signal,PROP1 [10],"6.75 upbm affinity estimate (log intensity, higher = more binding, comparable within an allelic series)"
same,binding signal,PROP1 [11],"6.52 upbm affinity estimate (log intensity, higher = more binding, comparable within an allelic series)"
CGCTACCG,binding signal,NKX2-6 [3],"9.4 upbm affinity estimate (log intensity, higher = more binding, comparable within an allelic series)"
CGCTGCGC,binding signal,NKX2-6 [12],"9.4 upbm affinity estimate (log intensity, higher = more binding, comparable within an allelic series)"
same,binding signal,ALX3 [4],"7.66 upbm affinity estimate (log intensity, higher = more binding, comparable within an allelic series)"
same,binding signal,ALX3 [5],"7.68 upbm affinity estimate (log intensity, higher = more binding, comparable within an allelic series)"
same,binding signal,NKX2-6 [13],"9.26 upbm affinity estimate (log intensity, higher = more binding, comparable within an allelic series)"
same,binding signal,ALX3 [6],"7.68 upbm affinity estimate (log intensity, higher = more binding, comparable within an allelic series)"
CTGCGGAC,binding signal,HOXB6,"8.8 upbm affinity estimate (log intensity, higher = more binding, comparable within an allelic series)"
AACGCGGC,binding signal,HOXB6,"9.14 upbm affinity estimate (log intensity, higher = more binding, comparable within an allelic series)"
CCCTAGGG,binding signal,NKX3-2 [7],"10.6 upbm affinity estimate (log intensity, higher = more binding, comparable within an allelic series)"
same,binding signal,NKX3-2 [8],"10.5 upbm affinity estimate (log intensity, higher = more binding, comparable within an allelic series)"
CCCCAGCG,binding signal,NKX3-2 [7],"10.5 upbm affinity estimate (log intensity, higher = more binding, comparable within an allelic series)"
same,binding signal,NKX3-2 [8],"10.6 upbm affinity estimate (log intensity, higher = more binding, comparable within an allelic series)"
AGCCGGCT,binding signal,ALX3 [4],"8.13 upbm affinity estimate (log intensity, higher = more binding, comparable within an allelic series)"
same,binding signal,ALX3 [5],"7.76 upbm affinity estimate (log intensity, higher = more binding, comparable within an allelic series)"
same,binding signal,ALX3 [6],"7.76 upbm affinity estimate (log intensity, higher = more binding, comparable within an allelic series)"
CGGCTTCC,binding signal,HOXA4 [14],"9.74 upbm affinity estimate (log intensity, higher = more binding, comparable within an allelic series)"
same,binding signal,HOXA4 [15],"9.5 upbm affinity estimate (log intensity, higher = more binding, comparable within an allelic series)"
same,binding signal,HOXA4 [16],"9.53 upbm affinity estimate (log intensity, higher = more binding, comparable within an allelic series)"
same,binding signal,HOXA4 [17],"9.63 upbm affinity estimate (log intensity, higher = more binding, comparable within an allelic series)"
ACGCCGGG,binding signal,HOXA4 [14],"9.71 upbm affinity estimate (log intensity, higher = more binding, comparable within an allelic series)"
same,binding signal,HOXA4 [15],"9.86 upbm affinity estimate (log intensity, higher = more binding, comparable within an allelic series)"
same,binding signal,HOXA4 [16],"9.92 upbm affinity estimate (log intensity, higher = more binding, comparable within an allelic series)"
same,binding signal,HOXA4 [17],"9.88 upbm affinity estimate (log intensity, higher = more binding, comparable within an allelic series)"
GCACGCCC,binding signal,HOXA7 [18],"8.55 upbm affinity estimate (log intensity, higher = more binding, comparable within an allelic series)"
same,binding signal,HOXA7 [19],"8.44 upbm affinity estimate (log intensity, higher = more binding, comparable within an allelic series)"
CGGCCTGC,binding signal,HOXA7 [18],"8.37 upbm affinity estimate (log intensity, higher = more binding, comparable within an allelic series)"
same,binding signal,HOXA7 [19],"8.26 upbm affinity estimate (log intensity, higher = more binding, comparable within an allelic series)"
CTCGGGCC,binding signal,HOXB6,"8.82 upbm affinity estimate (log intensity, higher = more binding, comparable within an allelic series)"
AGCGCCCG,binding signal,HOXB6,"8.92 upbm affinity estimate (log intensity, higher = more binding, comparable within an allelic series)"
CGCTCCGC,binding signal,HOXB6,"9.09 upbm affinity estimate (log intensity, higher = more binding, comparable within an allelic series)"
